# In the supplement of paper PMC3414501:
# Where a name gives a salt, the structure may show the parent alone. A number with no mark means an inactive call. No stated cut-off is given here; in the data, active = 2 or more and inactive = the rest.
# Test system: S. cerevisiae AD1-9 (efflux-pump deficient), vegetative growth in YPD
# Assay: growth sensitivity score (doubling time z-score vs DMSO controls); higher = slower growth, strongly negative scores also mark growth inhibition (complete suppression), active = hit call of the paper
# Outline: (§1)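 Yeast (Saccharomyces cerevisiae BY4741 and AD1-9) was grown in rich medium in microtiter plates from a starting OD600 of 0.065, with optical density read every 15 min over 24 hours. The growth sensitivity score was the difference between compound and solvent-only means, divided by the solvent-only standard deviation. Every experiment had eight solvent-only wells.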
row,SMILES,growth sensitivity score
1,"C=C1/C(=C\C=C2/CCC[C@]3(C)[C@@H]([C@H](C)CCCC(C)(C)O)CC[C@@H]23)C[C@@H](O)C[C@@H]1O [Calcitriol] (stock concentration (mM, diluted 1:100): 10)",21.1 (active)
2,"NC1CCN(c2nc3c(cc2F)c(=O)c(C(=O)O)cn3-c2ccc(F)cc2F)C1 (configuration not stated) [Tosufloxacin tosylate] (stock concentration (mM, diluted 1:100): 7)",1.02
3,"CS(=O)(=O)c1ccc(-c2cc(Br)sc2-c2ccc(F)cc2)cc1 (stock concentration (mM, diluted 1:100): 10)",8.97 (active)
4,"O=C(c1ccc(F)cc1)C1CCN(CCn2c(=S)[nH]c3ccccc3c2=O)CC1 [Altanserin] (stock concentration (mM, diluted 1:100): 10)",-0.28
5,"Cc1cccc(C)c1NC(=O)C(C)N (configuration not stated) [Tocainide] (stock concentration (mM, diluted 1:100): 10)",1.11
6,"Clc1ccccc1C(c1ccccc1)(c1ccccc1)n1ccnc1 [Clotrimazole] (stock concentration (mM, diluted 1:100): 10)",2.49 (active)
7,"CCN1CCN(c2cc3c(cc2F)c(=O)c(C(=O)O)cn3C2CC2)CC1 [Enrofloxacin] (stock concentration (mM, diluted 1:100): 10)",37.5 (active)
8,"CCCCC1=NC2(CCCC2)C(=O)N1Cc1ccc(-c2ccccc2-c2nnn[nH]2)cc1 [Irbesartan] (stock concentration (mM, diluted 1:100): 10.1)",-0.82
9,"CNCC[C@@H](Oc1ccccc1C)c1ccccc1 [Atomexetine hydrochloride] (stock concentration (mM, diluted 1:100): 8.7)",5.57 (active)
10,"CN(C)CCCSc1ccccc1NC(=O)/C=C/c1ccccc1 [Cinanserin] (stock concentration (mM, diluted 1:100): 10)",41.8 (active)
11,"CCOC(=O)C1=C(C)NC(C)=C(C(=O)OCC)C1c1ccccc1/C=C/C(=O)OC(C)(C)C [Lacidipine] (stock concentration (mM, diluted 1:100): 10)",10.2 (active)
12,"CCCCC(=O)N(Cc1ccc(-c2ccccc2-c2nnn[nH]2)cc1)[C@H](C(=O)O)C(C)C [Valsartan] (stock concentration (mM, diluted 1:100): 10)",-1.81
13,"COc1ccccc1N1CCN(CCCNc2cc(=O)n(C)c(=O)n2C)CC1 [Urapidil hydrochloride] (stock concentration (mM, diluted 1:100): 10)",-0.84

# Test system: S. cerevisiae BY4741 (wild-type), vegetative growth in YPD
# Assay: as above
# Outline: as §1
row,SMILES,growth sensitivity score
1,"C[N+]1(C)CCC(OC(=O)C(O)(c2ccccc2)C2CCCC2)C1 (configuration not stated) [Glycopyrrolate] (stock concentration (mM, diluted 1:100): 10)",-0.04
2,"CN1C2CCCC1CC(NC(=O)c1nn(C)c3ccccc13)C2 (configuration not stated) [Granisetron hydrochloride] (stock concentration (mM, diluted 1:100): 9)",-0.57
3,"CC(C(=O)O)c1ccc(CC2CCCC2=O)cc1 (configuration not stated) [Loxoprofen sodium] (stock concentration (mM, diluted 1:100): 9.1)",-0.61
4,"C#C[C@]1(O)CC[C@H]2[C@@H]3[C@H](C)CC4=C(CCC(=O)C4)[C@H]3CC[C@@]21C [Tibolone] (stock concentration (mM, diluted 1:100): 10)",0.52
5,"O=c1c(O[C@@H]2O[C@H](CO)[C@@H](O)[C@H](O)[C@H]2O)c(-c2ccc(O)c(O)c2)oc2cc(O)cc(O)c12 [Isoquercetrin] (stock concentration (mM, diluted 1:100): 10)",0.03
6,"COc1cc2nc(N3CCN(C(=O)C4CCCO4)CC3)nc(N)c2cc1OC (configuration not stated) [Terazosin] (stock concentration (mM, diluted 1:100): 9.5)",-0.03
7,"C[C@H](CCC(=O)O)[C@H]1CC[C@H]2[C@@H]3C(=O)C[C@@H]4CC(=O)CC[C@]4(C)[C@H]3CC(=O)[C@]12C [Dehydrocholic acid] (stock concentration (mM, diluted 1:100): 10)",-0.69
8,"COc1cccc2c1C(=O)c1c(O)c3c(c(O)c1C2=O)C[C@@](O)(C(=O)CO)C[C@@H]3O[C@H]1C[C@H](N)[C@@H](O)[C@H](C)O1 [Epirubicin hydrochloride] (stock concentration (mM, diluted 1:100): 9.4)",11.8 (active)
9,"O=C(O)C[C@H](O)C[C@H](O)/C=C/c1c(C2CC2)nc2ccccc2c1-c1ccc(F)cc1 [Livalo] (stock concentration (mM, diluted 1:100): 5)",15.7 (active)
10,"COc1nc(C)nc(Cl)c1NC1=NCCN1 [Moxonidine hydrochloride] (stock concentration (mM, diluted 1:100): 9.2)",0.19
11,"C=CC1=C(C(=O)O)N2C(=O)[C@@H](NC(=O)/C(=N\O)c3csc(N)n3)[C@H]2SC1 [Cefdinir] (stock concentration (mM, diluted 1:100): 10)",-0.67
12,"COc1ccc2c3c1O[C@H]1C[C@@H](O)C=C[C@@]31CCN(C)C2 [Galanthamine] (stock concentration (mM, diluted 1:100): 8.8)",0.11
13,"Cc1c(O)cccc1C(=O)N[C@@H](CSc1ccccc1)[C@H](O)CN1C[C@H]2CCCC[C@H]2C[C@H]1C(=O)NC(C)(C)C [Nelfinavir mesylate] (stock concentration (mM, diluted 1:100): 8.6)",0.56
14,"c1cnc(N2CCN(Cc3ccc4c(c3)OCO4)CC2)nc1 [Piribedil] (stock concentration (mM, diluted 1:100): 9.7)",1.65
15,"CC(=O)[C@H]1CC[C@H]2[C@@H]3CCC4=CC(=O)CC[C@]4(C)[C@H]3CC[C@]12C [Progesterone] (stock concentration (mM, diluted 1:100): 10)",4.04 (active)
16,"C[C@H]1O[C@H](O[C@H]2[C@H](O)[C@@H](O)[C@@H](O[C@H]3[C@H](O)[C@@H](O)C(O)O[C@@H]3CO)O[C@@H]2CO)[C@H](O)[C@@H](O)[C@@H]1N[C@H]1C=C(CO)[C@@H](O)[C@H](O)[C@H]1O (some centres not stated) [Acarbose] (stock concentration (mM, diluted 1:100): 10)",-1.13
17,"CN(C)CCC=C1c2ccccc2COc2ccccc21 [Doxepin] (stock concentration (mM, diluted 1:100): 10)",1.16
18,"O=C1CC2(CCCC2)CC(=O)N1CCNCC1COc2ccccc2O1 (configuration not stated) (stock concentration (mM, diluted 1:100): 10)",1.45
19,"Cn1c(NCCN(CCO)CCCc2ccc([N+](=O)[O-])cc2)cc(=O)n(C)c1=O [Nifekalant hydrochloride] (stock concentration (mM, diluted 1:100): 9.2)",-0.07
20,"COc1c(N2C[C@@H]3CCCN[C@@H]3C2)c(F)cc2c(=O)c(C(=O)O)cn(C3CC3)c12 [Moxifloxacin hydrochloride] (stock concentration (mM, diluted 1:100): 9.2)",0.08
21,"CC(=O)N1CCN(c2ccc(OCC3COC(Cn4ccnc4)(c4ccc(Cl)cc4Cl)O3)cc2)CC1 (configuration not stated) [Ketoconazole] (stock concentration (mM, diluted 1:100): 10)",35.3 (active)
22,"OC[C@H]1O[C@@H](Oc2cc(O)cc(/C=C/c3ccc(O)cc3)c2)[C@H](O)[C@@H](O)[C@@H]1O [Piceid] (stock concentration (mM, diluted 1:100): 10)",-0.24
23,"CC(C)c1ccc2oc3nc(N)c(C(=O)O)cc3c(=O)c2c1 [Amlexanox] (stock concentration (mM, diluted 1:100): 10)",1.8
24,"CCCN1CCCC[C@H]1C(=O)Nc1c(C)cccc1C [Ropivacaine hydrochloride] (stock concentration (mM, diluted 1:100): 7.7)",-0.74
25,"C=C1/C(=C\C=C2/CCC[C@]3(C)[C@@H]([C@H](C)CCCC(C)(C)O)CC[C@@H]23)C[C@@H](O)C[C@@H]1O [Calcitriol] (stock concentration (mM, diluted 1:100): 10)",-0.32
26,"NC1CCN(c2nc3c(cc2F)c(=O)c(C(=O)O)cn3-c2ccc(F)cc2F)C1 (configuration not stated) [Tosufloxacin tosylate] (stock concentration (mM, diluted 1:100): 7)",-0.39
27,"CS(=O)(=O)c1ccc(-c2cc(Br)sc2-c2ccc(F)cc2)cc1 (stock concentration (mM, diluted 1:100): 10)",-0.63
28,"O=C(c1ccc(F)cc1)C1CCN(CCn2c(=S)[nH]c3ccccc3c2=O)CC1 [Altanserin] (stock concentration (mM, diluted 1:100): 10)",-0.21
29,"Cc1cccc(C)c1NC(=O)C(C)N (configuration not stated) [Tocainide] (stock concentration (mM, diluted 1:100): 10)",-0.53
